# Assay outcomes deposited in PubChem by several laboratories.
# CYP2C9 inh: blockers of cytochrome P450 2C9 activity – biochemical, luminescence, ADME assay, primary screen; hit rate 20% among 96,000; CYP2C9 Supersomes, luciferin-H conversion; P11712; inhibition, % at 5 µM;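 active means blocking of liver enzyme CYP2C9 beyond about 50% at 5 µM, limit read from the data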
# Target sequence (P11712 whole entry, looked up): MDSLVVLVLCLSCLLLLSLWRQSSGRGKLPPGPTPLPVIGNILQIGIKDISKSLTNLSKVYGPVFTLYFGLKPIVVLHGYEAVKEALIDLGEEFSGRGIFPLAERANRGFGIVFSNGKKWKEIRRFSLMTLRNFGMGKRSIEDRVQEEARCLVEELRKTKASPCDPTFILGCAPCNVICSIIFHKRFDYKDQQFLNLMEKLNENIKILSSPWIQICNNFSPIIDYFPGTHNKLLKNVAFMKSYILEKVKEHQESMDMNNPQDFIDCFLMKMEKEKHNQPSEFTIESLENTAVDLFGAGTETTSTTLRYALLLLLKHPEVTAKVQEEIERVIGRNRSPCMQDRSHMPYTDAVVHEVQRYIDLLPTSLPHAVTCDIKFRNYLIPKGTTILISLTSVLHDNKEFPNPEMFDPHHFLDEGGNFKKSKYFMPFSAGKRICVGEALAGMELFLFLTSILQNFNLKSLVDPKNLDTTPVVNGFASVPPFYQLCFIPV
# CYP2C9 activ: human CYP2C9 activators, primary screen, biochemical, luminescence. AID 1024, 2008. hit rate 1.4% among 96,000. Cytochrome P450 2C9 (Homo sapiens), P11712. activation factor at 5 µM. recombinant CYP2C9, luciferin-H conversion; hits give high values; factor 1 = untreated enzyme, 0 = blocked;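 active means activation factor of 2 or more for CYP2C9 at a 5 µM dose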;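 further: 0 = sulfaphenazole-blocked wells and 1 = vehicle-only wells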
# CYP2C19 inhib: blockers of cytochrome P450 2C19 activity – biochemical, luminescence, ADME assay, primary screen. CYP2C19 Supersomes, luciferin-H EGE luminescence, 30 min. P33261. hit rate 21% among 96,000. inhibition, % at 5 µM;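 active means CYP2C19 inhibition above a set limit at 5 µM in the primary screen, cut at about 50% in these data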;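 further: plate controls were negative control wells for no effect and 2.5 mM tranylcypromine positive control for full effect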
# F-actin modifier: modifiers of F-actin cytoskeleton organization, primary screen, imaging, HUVEC, phalloidin staining, high-content imaging. hit rate 0.18% among 91,000. AID 836, 2007. inhibition, % at 2 µM. HUVEC TNFa F-actin phalloidin imaging;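 active means inhibition above the batch mean plus 3 SD and confirmed as a hit by visual image inspection, cut at about 30% in these data, passing the limit was not always enough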
# E-sel TNF inh: E-selectin induction blockers in HUVEC – imaging, immunofluorescence, high content, primary screen; HUVEC TNFa-induced E-selectin immunofluorescence; inhibition, % at 2 µM; hit rate 0.71% among 120,000;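 active means inhibition above the batch mean plus 3 SD, and confirmed as a hit on visual image review, cut at about 43% in these data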;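 further: 0% = TNF-stimulated DMSO wells and 100% = unstimulated control wells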
# CYP2C19 act: human CYP2C19 activators, primary screen, biochemical, luminescence; Cytochrome P450 2C19 (Homo sapiens), P33261; recombinant CYP2C19, luciferin-H EGE luminescence; hits give high values; 0 = fully inhibited enzyme, 1 = untreated enzyme; activation factor at 5 µM; 96,000 tested, under 10 active; AID 1025, 2008;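 active means activation factor of at least 2 at 5 µM in the primary screen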;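 further: 0 = wells with 2.5 mM tranylcypromine and 1 = vehicle-only wells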
# * marks the source's active call; other numbers are inactive results; nt = no result given. Most compounds without a hit are left out; they make up all but 22% or so of the library.
SMILES,CYP2C9 inh,CYP2C9 activ,CYP2C19 inhib,F-actin modifier,E-sel TNF inh,CYP2C19 act
CCOC(=O)c1cn2nc(-c3ccc(OC)cc3)cc2nc1C1CCN(C(=O)OC(C)(C)C)CC1,63.4*,0.4,19.6,-24.6,11.3,0.8
CCOc1ccc(OCC)c(-c2c(=O)n(OCc3ccc(C(C)(C)C)cc3)c3ccccc3[n+]2[O-])c1,52.4*,0.5,87.8*,-5.8,-12.1,0.1
COc1ccc(NC(=O)c2csc(Cc3ccccc3)n2)cc1,63.8*,0.4,50.1*,-8.8,nt,0.5
O=c1cc2c(nn1Cc1c(Cl)cccc1Cl)-c1ccccc1CC2,50.3*,0.5,36.0,-1.6,19.1,0.6
C#CC1(O)CC(C)N(C)C(C)C1 (configuration not stated),-4.8,1,-6.6,8.8,4.2,1.1
O=C(CN1CCc2ccccc2C1)NCc1ccco1,35.2,0.6,92.7*,13.4,-24.5,0.1
O=C(N/N=C\c1ccc(CN(Cc2ccc(Cl)cc2)S(=O)(=O)c2ccccc2)o1)C(=O)Nc1ccc(F)cc1,76.3*,0.2,81.9*,-12.6,-21.0,0.2
Cc1ccc(NC(=O)C2CCCN(S(=O)(=O)c3cnc[nH]3)C2)c(Br)c1 (configuration not stated),95.0*,0.1,92.9*,-1.7,nt,0.1
COc1ccc(C(C(C(=O)c2cccs2)N2CCOCC2)N2CCOCC2)cc1OC (configuration not stated),-1.5,1,5.7,30.6,-15.1,0.9
COc1ccc(OCCOC(=O)c2ccc(-n3cnnn3)cc2)cc1,73.1*,0.3,31.8,-9.1,-7.8,0.7
NNC(=O)c1cccc(O)c1,nt,nt,nt,nt,-1.7,nt
COC(=O)CSc1nc2sc3c(c2c(=O)n1-c1ccccc1)CCN(C)C3,6.1,0.9,32.5,22.4,nt,0.7
Cc1cc(C)c(S(C)(=O)=O)c(S(=O)(=O)c2ccc(Cl)cc2)n1,36.9,0.6,28.8,-32.8,-41.7,0.7
COc1ccc(/C=N/Nc2snc(SC)c2C#N)cc1OC,60.9*,0.4,62.1*,25.5,-5.2,0.4
COc1ccc(NS(=O)(=O)c2cccc(C(=O)N/N=C(\C)c3ccc(-n4ccnc4)cc3)c2)cc1,99.2*,0,92.7*,9.7,-16.4,0.1
c1cc(-c2noc(CC3CCCCC3)n2)ccn1,77.0*,0.2,98.8*,nt,-40.5,0
CCCCOC(=O)CSc1nc(N)c(C#N)c(-c2ccc(OC)cc2)c1C#N,8.3,0.9,28.7,16.4,nt,0.7
COC(=O)c1ccccc1NC(=O)CSCC(=O)Nc1ccc(F)cc1,35.4,0.6,58.6*,-10.0,-47.1,0.4
Nn1c(SCC(=O)NC2CCCCC2)nnc1-c1ccccc1,-9.7,1.1,30.8,26.9,nt,0.7
O=C(NCc1ccco1)c1ccccc1NC(=O)C1CC(=O)N(c2ccc(Cl)cc2)C1 (configuration not stated),68.2*,0.3,53.4*,-24.3,-18.2,0.5
COC(=O)c1cccnc1NC(=S)NNC(=O)c1ccncc1,25.3,0.7,84.1*,-12.8,-2.0,0.2
O=C(NCCSCc1c(F)cccc1Cl)c1ccco1,74.8*,0.3,79.6*,22.6,-7.6,0.2
O=C(O)C1CCCCC1C(=O)Nc1ccccc1F (configuration not stated),6.6,0.9,24.2,8.4,0.0,0.8
Cc1cc(OCCN2CCCC2)ccc1[N+](=O)[O-],nt,nt,nt,nt,2.2,nt
COc1cc(-c2nc3c(c(C)nn3-c3ccccc3)c3cc(OC)c(OC)cc23)ccc1O,47.5,0.5,38.1,1.4,-31.8,0.6
SMILES,CYP2C9 inh,CYP2C9 activ,CYP2C19 inhib,F-actin modifier,E-sel TNF inh,CYP2C19 act
Cc1ccc(NC(=O)N(CCCN2CCOCC2)Cc2cccnc2)cc1C,95.9*,0,100.4*,1.4,26.8,0
COC(=O)c1cccc(COC(=O)c2ccccc2NC(=O)c2ccco2)c1,32.3,0.7,-9.9,-13.8,-23.1,1.1
CC(=O)NCCSC(=O)c1ccc(F)cc1,0.6,1,2.5,nt,-0.5,1
Cc1ccc(CCNC(=O)C2CCN(S(=O)(=O)c3ccc4c(c3)CCC(=O)N4)CC2)cc1,19.2,0.8,-19.3,nt,-28.2,1.2
Cn1c(=O)c2c(nc(SCCCO)n2Cc2ccccc2Cl)n(C)c1=O,54.3*,0.5,34.4,10.7,-4.0,0.7
CCCN=C1N/C(=C\c2ccco2)C(=O)N1c1ccccc1,22.1,0.8,11.6,-14.1,-9.9,0.9
O=C1C2CC=C(Cl)CC2C(=O)N1CCCCCCN1C(=O)C2CC=C(Cl)CC2C1=O (configuration not stated),82.3*,0.2,74.7*,14.5,14.5,0.3
C=CCN1C(=O)/C(=C\c2ccc(C)cc2)N=C1SCC(=O)NCCC,20.9,0.8,14.5,16.9,-3.2,0.9
O=C(CSc1nnc(SCc2ccc(Cl)cc2)s1)c1ccc2c(c1)OCO2,nt,nt,nt,nt,-5.6,nt
Cc1cc(Cl)c(S(=O)(=O)NCc2ccncc2)cc1OCC(N)=O,15.9,0.8,44.8,9.0,-6.0,0.6
O=C(CSc1nc2c(c(=O)n1-c1ccc(Cl)cc1)SCC2)N1CCOCC1,17.1,0.8,7.0,-3.3,-3.9,0.9
O=C(Nc1ccc(Cl)cc1)Nc1ccccc1C(=O)NCc1ccco1,53.1*,0.5,5.7,0.0,12.6,0.9
COc1ccc2c(c1)c1ncnc(N3CCN(Cc4ccc5c(c4)OCO5)CC3)c1n2C,81.5*,0.2,21.5,2.2,nt,0.8
Cc1cc(NC(=O)CSc2nnc(C)c(=O)[nH]2)no1,6.2,0.9,2.1,-8.3,nt,1
O=C(c1ccc(Cn2c(=O)[nH]c3ccccc3c2=O)cc1)N1CCN(c2ccc(Cl)cc2)CC1,23.2,0.8,49.9,47.9,nt,0.5
CCOc1ccc(N2C(=O)CSC23CCCCC3)cc1,31.7,0.7,83.8*,nt,nt,0.2
O=C(CN1CCN(c2ccccc2F)CC1)Nc1ccc2c(c1)CCC2,nt,nt,nt,nt,7.2,nt
CCCC(C)C(=O)Nc1nc(C)c(-c2csc(Nc3ccc(Cl)cc3)n2)s1 (configuration not stated),54.7*,0.5,33.6,27.1,23.5,0.7
N#Cc1nc(-c2ccccc2)oc1NCc1ccco1,74.3*,0.3,12.9,2.8,3.1,0.9
CCN1CCC(C(N)=O)CC1,0.4,1,5.5,-3.2,13.9,0.9
CC1(C)Cc2cccc(OCC(=O)NC3CC3)c2O1,17.6,0.8,44.6,8.7,3.8,0.6
CCCCn1c(SCc2nc(N)nc(N3CCCCC3)n2)nc2c1c(=O)n(C)c(=O)n2C,nt,nt,nt,nt,10.4,nt
COC(=O)c1ccc(NC(=O)CSc2ccccc2)cc1,nt,nt,nt,nt,0.7,nt
